PubChem BioAssay AID2279 (Southern Research Specialized Biocontainment Screening …, 2010)
Measured potencies and affinities stand elsewhere. Active and inactive are the calls of the source. How the calls were made is not given here.

Experiment: CCR5-tropic HIV-1 fusion blockers – cell-based, CCR5-tropic Env, dose response (AID 2279)
Conditions: CCR5-tropic HIV-1 Env, reporter read-out; series mostly up to 50 µM; inhibition: at the top concentration

inhibition, inactive:
Cc1ccc(C)c(S(=O)(=O)/N=C2\C=C(NS(=O)(=O)c3ccccc3)C(=O)c3ccccc32)c1 32.6%
O=C(O)c1cccc2c(-c3ccccc3)c(-c3ccccc3)[nH]c12 13%
CCOc1ccc2nc(NC(=O)CSc3nc(-c4ccccc4)c(C#N)c(=O)[nH]3)sc2c1 9.5%
Cc1cc(/C=C2\C(=N)N3N=C(S(C)(=O)=O)SC3=NC2=O)c(C)n1Cc1ccccc1 14%
COc1cc(/C=C2\SC(=Nc3ccccc3)N(CCc3c[nH]c4ccccc34)C2=O)ccc1OC(C)C(=O)O (centres undefined) 36.7%
O=C(NN1C(=O)/C(=C\c2ccc(O)c([N+](=O)[O-])c2)SC1=S)c1ccccc1Cl 2.89%
C/C(=N\Nc1ccc(C(=O)O)cc1)c1ccc2c(c1)Nc1ccccc1S2 27.4%
CCOc1cc(/C=C2\C(=N)N3N=C(S(C)(=O)=O)SC3=NC2=O)ccc1OCCOc1cccc(OC)c1 5.44%
O=C1NC(=O)/C(=C/c2ccc(-c3cc(C(=O)O)ccc3Cl)o2)S1 4.39%
CC(c1ccccc1)N1C(=O)c2ccc(C(=O)Nc3ccccc3C(=O)O)cc2C1=O (centres undefined) 3.54%
COc1ccc(C(=O)COC(=O)c2ccccc2NS(=O)(=O)c2ccc(O)c([N+](=O)[O-])c2)cc1 -1.29%
O=C(NCCc1ccccc1)c1ccc2c(=O)[nH]c3c(C(=O)NCC4CCCO4)sc(=S)n3c2c1 (centres undefined) 39.4%
CCCOc1ccc(C(=O)NNC(=S)NC(=O)c2cc(-c3ccc(Cl)cc3)nc3ccccc23)cc1 -2.5%
Cc1ccccc1N=C1NC(=O)/C(=C/c2cccn2-c2cccc(C(=O)O)c2)S1 -7.38%
